High-throughput results deposited in PubChem by National Center for Advancing Translational Sciences (NCATS).
TDP1 inh = qHTS Assay for Inhibitors of Tyrosyl-DNA Phosphodiesterase (TDP1). AID 485290, 2010. recombinant TDP1, AlphaScreen DNA substrate cleavage. Tyrosyl-DNA phosphodiesterase 1 (Homo sapiens), Q9NUW8. 350,000 tested, 0.28% active. Potency, µM (doses to about 130 µM), without a hit: at the top dose activity change, negative = inhibition, usual class: inhibitors; further: potency means the concentration at half of the fitted maximal effect; on the % scale 0 is the no-effect control and ±100 the full control effect; nearly all actives have a fitted effect of over 40% in size
Target sequence (Q9NUW8 whole entry, looked up): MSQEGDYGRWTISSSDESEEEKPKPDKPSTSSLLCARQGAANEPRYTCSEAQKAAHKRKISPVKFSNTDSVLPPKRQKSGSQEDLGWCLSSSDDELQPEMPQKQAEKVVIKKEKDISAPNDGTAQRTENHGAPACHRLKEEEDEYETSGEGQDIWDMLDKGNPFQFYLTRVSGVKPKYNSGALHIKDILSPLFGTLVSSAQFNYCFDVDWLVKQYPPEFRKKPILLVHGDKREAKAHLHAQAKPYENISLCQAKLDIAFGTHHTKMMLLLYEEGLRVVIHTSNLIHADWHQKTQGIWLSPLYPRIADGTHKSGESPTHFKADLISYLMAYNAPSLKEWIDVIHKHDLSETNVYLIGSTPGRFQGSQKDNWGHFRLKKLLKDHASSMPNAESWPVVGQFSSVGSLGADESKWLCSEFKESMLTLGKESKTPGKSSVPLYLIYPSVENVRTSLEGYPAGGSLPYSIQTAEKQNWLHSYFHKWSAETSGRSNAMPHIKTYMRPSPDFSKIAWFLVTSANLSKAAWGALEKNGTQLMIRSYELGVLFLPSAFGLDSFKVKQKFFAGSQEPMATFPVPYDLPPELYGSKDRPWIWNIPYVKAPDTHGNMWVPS
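AlphaScreen read-out: signal falls as enzyme removes the 3' tyrosine-FITC from a 5'-biotinylated DNA oligo (15 nM, 5 min, RT). Enzyme was E. coli-made recombinant Tdp1 at 1 nM, exposed to compound for 15 min beforehand; beads 10 ug/ml, 10 min.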
IL1B secr inh = qHTS for Inhibitors of Inflammasome Signaling: IL-1-beta AlphaLISA Primary Screen | THP-1 LPS/ATP IL-1B secretion, AlphaLISA, 16 h; stronger effect = lower value | activity change, % at 57.5 µM | 360,000 tested, 4.7% active; in the data active means activity change below about -50%; inconclusive means mostly about -30% to -49%; further: on the % scale 0 is the no-effect control and ±100 the full control effect
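THP-1 cells pretreated 1 hr with compounds (up to 57.5 uM final), then stimulated with LPS (250 ng/mL final) plus ATP (1.25 mM final); secreted IL-1B measured by AlphaLISA after 16 hr, decreased signal indicating inhibition.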
TDP1 cell noCPT = qHTS for Inhibitors of human tyrosyl-DNA phosphodiesterase 1 (TDP1): qHTS in cells in absence of CPT; DT40 Tdp1-/- hTDP1 cells, no CPT, ATP luminescence, 48 h; Potency, µM (highest dose often 46.2 µM), for the others: at the top dose activity change, negative = growth inhibition, actives largely listed as inhibitors; 420,000 tested, 15% active; AID 686978, 2013; further: potency means the concentration at half of the fitted maximal effect; on the % scale 0 is the no-effect control and ±100 the full control effect; nearly all actives have a fitted effect of over 55% in size
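Stably hTDP1-transfected Tdp1-null chicken DT40 cells were treated with library compounds minus camptothecin and grown for at least 48 hr at 37 °C, after which cellular ATP was quantified by luminescence.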
TDP1 cell CPT = qHTS for Inhibitors of human tyrosyl-DNA phosphodiesterase 1 (TDP1): qHTS in cells in presence of CPT; chicken DT40 Tdp1-/-;hTDP1 cells + 20 nM CPT, ATP luminescence, 48 h; Potency, µM (titrated, usually from 46.2 µM), for the others: at the top dose activity change, negative = growth inhibition, usual class: inhibitors; 420,000 tested, 12% active; AID 686979, 2013; further: potency means the concentration at half of the fitted maximal effect; on the % scale 0 is the no-effect control and ±100 the full control effect; nearly all actives have a fitted effect of over 55% in size
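Cell growth measured by CellTiter-Glo luminescence after a minimum 48 h, 37 C compound exposure with 20 nM CPT in Tdp1-knockout DT40 cells stably expressing hTDP1, seeded 400/well; qHTS titration format.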
TGFb SMAD3 inh = qHTS for Inhibitors of TGF-b; HepG2 CAGA-GFP TGF-b/SMAD3 reporter, GFP fluorescence, 18 h; TGF-beta stimulated, 500 pg/mL final; Potency, µM (highest dose often 46.1 µM), inactives show at the top dose activity, negative = inhibition, hits mostly inhibitors; 410,000 tested, 1.2% active; AID 588855, 2011; further: potency means the concentration at half of the fitted maximal effect; on the % scale 0 is the no-effect control and ±100 the full control effect; nearly all actives have a fitted effect of over 65% in size
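HEPG2 CAGA-GFP, 1000 cells/well; 2 h settle, 37 C; cpd via pin tool; TGF-b 500 pg/mL final; 18 h, 37 C; GFP imaging ex488/em500-530; %Activity normalised to -TGF-b and +DMSO controls; CRC fit, curve class.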
HepG2 tox = qHTS for Inhibitors of TGF-b: Cytotox Counterscreen; 410,000 tested, 0.76% active; AID 588856, 2011; Potency, µM (top dose mostly 46.1 µM), for the others: top-dose activity change, negative = cytotoxicity, hits mostly cytotoxic; HepG2 CAGA-GFP viability, ATP luminescence, 18 h; further: potency means the concentration at half of the fitted maximal effect
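CellTiter-Glo luminescence gave cytotoxicity after 18 hours at 37 degrees C. The cells were HepG2 CAGA-GFP in 1% FBS DMEM, stimulated with 500 pg/mL TGF-beta after compound addition. %Activity was normalised to no-cell wells (complete cell-killing) and DMSO (no toxicity), and curves were fitted and classified.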
Active calls of the source: *; ? = inconclusive; . = no result shown; ! = not active in a repeat; [ ] = remark or other dose. Only some compounds are listed: those with a hit (about 19% of all), similar ones and a draw of the others. Unless noted, the call rests on the fitted dose curve; in most records, active means well fitted curve in the direction sought with a large enough effect; inconclusive means small, poorly fitted or top-dose-only effect, or another doubt; inactive means no such curve, though single readings can be large; an effect the other way counts as inactive or inconclusive.

SMILES	TDP1 inh	IL1B secr inh	TDP1 cell noCPT	TDP1 cell CPT	TGFb SMAD3 inh	HepG2 tox
O=C(/C=C/Nc1ccccc1Oc1ccccc1)c1ccco1	-3%	?	?	2%	-1%	10%
Cc1ccc(NC(=O)CSc2nc(=O)n(CCCN3CCOCC3)c3c2CCCC3)c(C)c1	1%	1	-7%	5%	-3%	7%
Cc1cc(C)cc(NC(=O)COc2coc(CN3CCc4ccccc4C3)cc2=O)c1	-3%	8	?	?	0%	-25%
COc1cc(CNc2ccc3[nH]c(=O)[nH]c3c2)ccc1OCc1ccccc1F	5%	?	16µM*	21µM*	3%	-2%
CC/C(=N\NC(=S)Nc1cc(C)ccc1C)c1ccc(OC(F)F)cc1	9%	0	16µM*	?	?	-7%
CCOC(=O)c1c(C)n(C)c2c(C)cc(O)c(OC(C)=O)c12	-2%	-10	13µM*	9.2µM*	3%	8%
O=C(NCCCN1CCCC1=O)c1cccc(S(=O)(=O)N2CCN(c3ccc(F)cc3)CC2)c1	3%	-2	-20%	-2%	-5%	-28%
COc1ccc(NC(=O)c2nnn(Cc3ccccc3C)c2N)c(OC)c1	6%	.	6.5µM*	-28%	28%	4%
O=C(N/N=C/c1cn(-c2ccccc2)nc1-c1cc2ccccc2o1)c1c[nH]c2ccccc12	-1%	-60*	4.6µM*	?	-16%	-15%
CCC(C)(C)NC(=O)C1CCC(CNS(=O)(=O)c2ccc3c(c2)CC(C)N3C(C)=O)CC1 (centres undefined)	5%	.	12µM*	16µM*	-4%	-12%
CC(=O)N1c2ccc(S(=O)(=O)NCC3CCC(C(=O)Nc4cccc(C)n4)CC3)cc2CC1C (centres undefined)	4%	-2	18µM*	26µM*	?	-22%
COc1ccc(C(C(=O)NC2CCCCC2)N(Cc2cccs2)C(=O)Cc2c[nH]c3ccccc23)cc1OC (centres undefined)	2%	?	21µM*	13µM*	-1%	-1%
Nc1nc(NCCc2ccccc2)nc(NCCO)c1[N+](=O)[O-]	.	110	-21%	-12%	-15%	1%
Nc1[nH]ncc1S(=O)(=O)c1ccccc1	.	1	-18%	-4%	-5%	-17%
CCOc1ccc2nc(N/C(N)=N/S(=O)(=O)c3ccc(C)cc3)nc(C)c2c1	.	-21	?	?	-11%	0%
Cc1cccc(N2CCN(S(=O)(=O)c3ccc(Cl)nc3)CC2C)c1 (centres undefined)	0%	-28	-7%	13%	9%	-16%
Cc1cccc(-c2noc(CCC(=O)Nc3ccccc3)n2)c1	7%	12	?	?	-23%	-15%
O=C(N/N=C/c1cc([N+](=O)[O-])ccc1O)c1cccc(N2CCCC2=O)c1	4%	162	10µM*	15µM*	4%	-16%
Cc1cccc(NC(=O)c2ccccc2OCC(=O)c2ccccc2)c1	3%	?	16µM*	?	-6%	0%
COc1cc(CNc2ccc3[nH]c(=O)[nH]c3c2)ccc1OCc1ccc(F)cc1	6%	-7	-23%	?	-19%	-6%
COc1cc(/C=C/C(=O)OCC(=O)NCc2ccccc2OC)ccc1O	.	-9	-11%	?	29%	-2%
CC1(c2ccc(Cl)cc2)NC(=S)N2C1NC(=S)N2c1ccccc1 (centres undefined)	.	?	-29%	-11%	-17%	8%
Cc1cc2c(cc1C)NC(CC(=O)Nc1ccccc1SC(F)(F)F)C(=O)N2 (centres undefined)	.	.	16µM*	?	22%	7%
